Values without a mark were called inactive. The call rests on the fitted dose curve; in most records, active means well fitted curve in the direction sought with a large enough effect; inconclusive means small, poorly fitted or top-dose-only effect, or another doubt; inactive means no such curve, though single readings can be large; an effect the other way counts as inactive or inconclusive. Inconclusive results are not listed.
Assay: Cell Viability - LYMP1-003 - Assay at 24 hr (AID 963);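 further: plate controls were DMSO only for no effect and tetraoctylammonium bromide positive control for full effect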
Conditions: LYMP1-003 lymphoblastoid cell viability; series mostly up to 92.2 µM; viability change, negative = cytotoxic: at the top concentration
In short: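 The lymphoblastoid line was treated with titrated compounds for 24 hours, and viable cell number estimated from luciferase-based ATP luminescence.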

SMILES	viability change, negative = cytotoxic [%]
NC(=O)c1ccccc1O	2.15
CCCN(CCC)S(=O)(=O)c1ccc(C(=O)O)cc1	-2.94
O=C(O)c1ccc(S(=O)(=O)N(Cl)Cl)cc1	5.81
CCOc1ccc(NC(C)=O)cc1	-2.66
COc1ccc(C(Cl)=C(c2ccc(OC)cc2)c2ccc(OC)cc2)cc1	-18.5
Oc1ccc(Cl)cc1Cc1cc(Cl)ccc1O	-28
COc1ccc(C(=O)c2ccccc2)c(O)c1	1.54

Assay: Cell Viability - LYMP1-003 - Assay at 40 hr (AID 964); further: on the % scale 0 is the no-effect control and ±100 the full control effect; nearly all actives have a fitted effect of over 60% in size
Conditions: LYMP1-003 lymphoblastoid viability; series mostly up to 92.2 µM; activity change, negative = cytotoxic: at the top concentration
In short: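 Acute toxicity is scored as a concentration-dependent loss of intracellular ATP in LYMP1-003 cells (2500/well, complete medium) after 40 hr at 37 C, measured by CellTiter-Glo luminescence; AC50 values derive from standard Hill modelling.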

SMILES	activity change, negative = cytotoxic [%]
NC(=O)c1ccccc1O	4.96
CCCN(CCC)S(=O)(=O)c1ccc(C(=O)O)cc1	-2.24
O=C(O)c1ccc(S(=O)(=O)N(Cl)Cl)cc1	1.4
CCOc1ccc(NC(C)=O)cc1	-3.89
COc1ccc(C(=O)c2ccccc2)c(O)c1	-9.81

Assay: Cell Viability - LYMP2-003 (AID 965);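 further: cells exposed to compounds for 24 h before reading; 0% = DMSO only and full effect = 92 µM tetraoctylammonium bromide; nearly all actives have a fitted effect of over 50% in size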
Conditions: LYMP2-003 lymphoblastoid cell viability; series mostly up to 92.2 µM; activity change, negative = cytotoxicity: at the top concentration
In short: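 Human lymphoblastoid cells (2500/well) were pre-incubated 5 hr at 37 C, then exposed to compounds over a concentration range for 24 hr at 37 C. Intracellular ATP was read by CellTiter-Glo luminescence; AC50 came from Hill-equation fits.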

SMILES	activity change, negative = cytotoxicity [%]
NC(=O)c1ccccc1O	20.4
CCCN(CCC)S(=O)(=O)c1ccc(C(=O)O)cc1	23.2
O=C(O)c1ccc(S(=O)(=O)N(Cl)Cl)cc1	14
CCOc1ccc(NC(C)=O)cc1	3.05
COc1ccc(C(Cl)=C(c2ccc(OC)cc2)c2ccc(OC)cc2)cc1	-16.6
COc1ccc(C(=O)c2ccccc2)c(O)c1	22.8
